Compound activity deposited in PubChem by National Center for Advancing Translational Sciences (NCATS).
Sfp inh – qHTS Assay for Inhibitors of Bacillus subtilis Sfp phosphopantetheinyl transferase (PPTase); 4'-phosphopantetheinyl transferase ffp (Bacillus subtilis), Q9F4F7; hit rate 3.5% among 310,000; AID 1490, 2009; Biochemical Sfp PPTase activity, qHTS; Potency, µM, inactives show largest response in the series, negative = inhibition, actives largely listed as inhibitors;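 further: the enzyme is Sfp with the accession as filed and its product quenches rhodamine fluorescence; 0% = enzyme reaction without inhibitor and -100% = no enzyme wells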
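Reaction rates are the 30-min fluorescence difference (ex 525, em 598 nm) in wells containing 15 nM Sfp, 5 uM rhodamine-CoA and 12.5 uM BHQ-2-YbbR at pH 7.6 with 10 mM MgCl2.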
BAZ2B block – qHTS Assay for Inhibitors of BAZ2B; Bromodomain adjacent to zinc finger domain protein 2B (Homo sapiens), Q9UIF8; AlphaScreen BAZ2B-H3K14Ac peptide displacement; Potency, µM (titrated, usually from 114 µM), for inactives: at the highest dose activity change, negative = inhibition, actives largely listed as inhibitors; hit rate 4.4% among 360,000; further: on the % scale 0 is the no-effect control and ±100 the full control effect; nearly all actives have a fitted effect of over 60% in size
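AlphaScreen luminescence quantifies BAZ2B engagement of H3K14Ac peptide; the protein and biotinylated peptide are both at 50 nM final, buffer PBS pH 7.4 with 0.01% Tween-20, all steps at room temperature.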
JMJD2A Tudor inh – qHTS Assay for Inhibitors of JMJD2A-Tudor Domain | Lysine-specific demethylase 4A (Homo sapiens), O75164 | hit rate 4.4% among 390,000 | AlphaScreen JMJD2A-Tudor / H3K4me3 peptide binding | AID 504339, 2011 | Potency, µM (series often up to 114 µM), without a hit: at the highest dose activity change, negative = inhibition, most hits filed as inhibitors; further: on the % scale 0 is the no-effect control and ±100 the full control effect; nearly all actives have a fitted effect of over 50% in size
G9a block – qHTS Assay for Inhibitors of Histone Lysine Methyltransferase G9a. Histone-lysine N-methyltransferase EHMT2 (Homo sapiens), Q96KQ7. G9a H3K9 monomethylation, AlphaScreen, 2 h. Potency, µM (titrated, usually from 102 µM), for the others: top-dose activity, negative = inhibition, most hits filed as inhibitors. hit rate 8.8% among 350,000. AID 504332, 2011; further: on the % scale 0 is the no-effect control and ±100 the full control effect; nearly all actives have a fitted effect of over 75% in size
Target sequence (Q96KQ7 913-1193 limits assumed): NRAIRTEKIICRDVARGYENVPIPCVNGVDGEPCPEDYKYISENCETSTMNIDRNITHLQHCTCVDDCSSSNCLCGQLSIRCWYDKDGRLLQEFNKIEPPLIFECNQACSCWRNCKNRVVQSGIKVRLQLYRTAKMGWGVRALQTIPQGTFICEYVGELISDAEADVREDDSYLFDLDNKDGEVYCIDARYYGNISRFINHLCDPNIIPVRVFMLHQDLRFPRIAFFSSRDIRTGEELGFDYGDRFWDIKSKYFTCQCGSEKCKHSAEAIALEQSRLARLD
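G9a (20 nM) preincubated 15 min RT with compounds, then 500 nM biotinylated H3K9 peptide and 20 uM SAM added; 2 h RT reaction. Monomethyl-H3K9 product detected by AlphaScreen with anti-H3K9me1 antibody, streptavidin donor and anti-rabbit IgG acceptor beads.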
HP1b chromo inh – HTS for Inhibitors of HP1-beta Chromodomain Interactions with Methylated Histone Tails. Chromobox protein homolog 1 (Homo sapiens), P83916. AlphaScreen HP1-beta / biotin-H3K9me3 peptide binding. Potency, µM (series often up to 114 µM), inactives show at the top dose activity change, negative = inhibition, most hits filed as inhibitors. hit rate 0.56% among 390,000; further: nearly all actives have a fitted effect of over 70% in size
Target sequence (P83916 whole entry, looked up): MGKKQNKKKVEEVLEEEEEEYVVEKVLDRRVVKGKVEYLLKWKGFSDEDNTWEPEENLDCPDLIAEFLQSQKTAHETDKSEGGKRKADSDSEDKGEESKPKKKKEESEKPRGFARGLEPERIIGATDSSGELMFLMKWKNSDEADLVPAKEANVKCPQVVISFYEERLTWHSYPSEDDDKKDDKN
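HP1-beta protein (50 nM final) preincubated 30 min at room temperature with biotinylated H3(1-18)K9me3 peptide (50 nM) in PBS pH 7.4, 0.01% Tween-20, then compound added for 30 min. AlphaScreen streptavidin donor/nickel chelate acceptor beads (10 ug/mL final), 30 min dark, luminescence read.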
Starred values were filed as active, the others as inactive; ? = inconclusive; · = no result shown; [ ] = remark or other dose. Shown are actives, neighbours in structure and some others; about 12% of the full set was active somewhere. The call rests on the fitted dose curve; in most records, active means well fitted curve in the direction sought with a large enough effect; inconclusive means small, poorly fitted or top-dose-only effect, or another doubt; inactive means no such curve, though single readings can be large; an effect the other way counts as inactive or inconclusive. Potency means the concentration at half of the fitted maximal effect.

SMILES	Sfp inh	BAZ2B block	JMJD2A Tudor inh	G9a block	HP1b chromo inh
Cc1cccc(N2CCN(C(=O)/C=C/c3cccs3)CC2C)c1 (stereo unspecified)	1%	?	-32%	-36%	10%
[O-]/[N+](=C/c1ccccc1)c1ccccc1	·	8%	-13%	4%[0.501 µM]	16%
COc1ccc(-c2nnc(-c3cccs3)o2)cc1OC	13%	-4%	-1%	-48%[59 µM]	37%
CCOC(=O)N1CCN(C(=O)c2ccc3c(c2)N(CC)CCS3)CC1	50µM*	-7%	-14%	35µM*	36%
COc1ccc(NC(=O)C2CCN(C(=O)c3ccc(OC)cc3)CC2)cc1	-4%	25%	-24%[11.4 µM]	?	?
O=C(CSc1oc(-c2ccco2)nc1S(=O)(=O)c1ccccc1)NCC1CCCO1 (stereo unspecified)	-10%	11%	-10%	?	23%
CSc1nc(NS(=O)(=O)c2cc(Br)ccc2Br)cc(=O)[nH]1	11%	-5%	-21%	56µM*	-16%
COc1cc(CC(CC(=O)O)CC(C)OCc2ccccc2)cc(OC)c1 (stereo unspecified)	6%	11%	14%	1.4µM*	23%
CCCN1C(=O)/C(=C/c2c(N3CCNC(=O)C3CC(=O)OCC)nc3c(C)cccn3c2=O)SC1=S (stereo unspecified)	-21%	?	-23%	?	-15%
CCOc1ccccc1NC(=O)CCS(=O)(=O)c1ccc(Br)cc1	8%	13µM*	16µM*	13µM*	35µM*
Cc1cc(C)cc(NC(=O)C2CCN(C(=O)c3cnn(-c4ccccc4)c3-n3cccc3)CC2)c1	·	-23%	-21%	1%[59 µM]	25%
CCC[n+]1cn(/C(C(=S)Nc2cccc(Cl)c2C)=C(/[O-])c2ccc(OC)c(OC)c2)c2ccccc21	3%	?	?	40µM*	-19%
O=C(Nc1ccc(Br)c2ccccc12)c1ccc2ccccc2c1O	-3%	28µM*	?	28µM*	?
O=C(Nc1nccs1)c1ccc(Br)o1	1%	0%	-11%	?	29%
CCN(CC)c1ccc(/C=N/NC(=O)c2c[nH]c3ccccc23)cc1	11%	?	-33%	8.9µM*	3%
CCOc1cc(/C=C\[N+](=O)[O-])ccc1OCC(=O)N1CCOCC1	40µM*	0%	6%	10µM*	9%
CN1CCN(c2ncnc3ccc(-c4cccnc4)cc23)CC1	27%	·	·	-2%[0.501 µM]	·
C/C(=N\O)C(=O)C(CN1CCCCC1)CN1CCCCC1	-10%	8%	-30%	0.89µM*	?
O=[N+]([O-])c1ccc(O)c2cccnc12	-3%	?	-20%	?	?
Cc1cc2c(Nc3ccc(O)cc3)ncnc2s1	1%	?	-13%	56µM*	37%
COc1ccc(C(=O)NC(=S)NNC(=O)c2ccc(NC(=O)C(C)C)cc2)cc1	1%	3%	?	4.5µM*	-28%
COc1cc(N[C@@H](C)CCCN)c2ncccc2c1	2%	·	·	?	·
